From the OligoGym collection come the findings set out here.
Note: reference of the scale not given here.

One assay concerns the target WDFY1. Description: pooled miR-30 sensor sort-seq; sequence = guide strand. The following applies: shRNA.
Turning to TTCCACACTGCAATTCCGCCGT, the sensor-assay potency score (higher = more potent) is -0.441. As to TATAAAACAAATTTAGTCCTTT, the sensor-assay potency score (higher = more potent) is 0.214.

Turning to TTCATCTTTGATGGAGTCGTAA, the sensor-assay potency score (higher = more potent) was -0.712. The same measure, in the same setting: the value for TTTCACTACACATTAGCTGTTC was 0.757; that for TTGAGGGTTGTGATGACTGAAC was -1.35; that for TCTTTCACTACACATTAGCTGT was -0.731.

In turn, TAACTTGAGCGCTTGCTGCTGC displayed a sensor-assay potency score (higher = more potent) of 0.171. For TTGATCGCCTCCTTAAACCTTT, the sensor-assay potency score (higher = more potent) was -0.0804. Regarding TTCTCTGCTAACATCCATGTTC, the sensor-assay potency score (higher = more potent) is -0.775. Same read-out and setting: the value for TAACAAGAATCACAAACCCGGA was -0.759.

TTGACCACTGTCTCTTTTCAGC showed a sensor-assay potency score (higher = more potent) of -0.843. Still for that read-out and setting: the value for TTTCTTCTCTTCCTCATCCTGG was -0.185.

In a further assay the target is WDR33. The description is as above. The following applies: shRNA.
Take TAAACTGTCCCTGTGGACCTGG: the sensor-assay potency score (higher = more potent) was -0.115. Same read-out and setting: the value for TTTACTTCCTGAAACAACTAAC was -1.04; that for TAGGATTATTCAACATTCCTAT was -0.157. Same read-out and setting: the value for TACATCTCTAACATATTGCAAA was -1.19.
